An excerpt weighted towards active compounds, which were near 3.9% of everything screened.
Mot1-301 SUMO – yeast Mot1-301 growth rescue at high temperature, primary screen, SUMOylation pathway inhibitor project, S. cerevisiae, ATP luminescence, 38.5C | S. cerevisiae Mot1-301 growth rescue; percent above DMSO median, 100 means doubled | growth rescue, % at 18.8 µM | 320,000 compounds, 1% hits;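 active = every valid replicate shows activation above 250% relative to neutral control wells; inactive = the rest, any valid replicate at or below 250%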;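 also: OY570 slx delta 5 strain wells were the positive control but not used for scaling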
N-glyco inh – increase of ERlucT glycosylation luciferase signal, primary screen, N-linked glycosylation inhibitor project, D54 ERlucT cells, luminescence, set 2; 360,000 compounds, 0.23% hits; D54 ERlucT glycosylation luciferase reporter, 24 h; percent of 100 nM tunicamycin response; reporter increase, % at 12.5 µM;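 active = mean luciferase reporter signal, scaled so untreated is 0 and the glycosylation-blocking control 100, at or above a set limit in every replicate; inconclusive = mean reaches the limit but not every replicate does; inactive = mean below the limit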;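 also: luciferase carries N-glycosylation sites so blocking glycosylation raises the light; 0% = median of neutral control wells and 100% = median of 100 nM tunicamycin wells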
NSD2 inh – NSD2 histone methyltransferase inhibitors, primary screen, biochemical, AlphaScreen, single concentration, set 2 | inhibition, % at 12.5 µM | NSD2 peptide methylation, 120 min | 310,000 compounds, 0.54% hits | AID 743445, 2014 | Histone-lysine N-methyltransferase NSD2 (Homo sapiens), O96028; in the data active = inhibition above about 50%
ALR H2O2 inh – inhibitors of human ALR sulfhydryl oxidase, primary screen, biochemical, H2O2 detection, HRP-luminol luminescence, single point; FAD-linked sulfhydryl oxidase ALR (Homo sapiens), P55789; inhibition, % (test concentration not listed); purified ALR, DTT oxidation; 290,000 compounds, 3.8% hits;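 active = mean replicate inhibition above about 79%, with every replicate also reaching it, limit read from the data; inconclusive = only one of the two criteria met; inactive = mean below limit and not every replicate reaching it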
CDK5 p35 inh – inhibitors of human CDK5/p35 kinase, primary screen, biochemical, single concentration | Cyclin-dependent kinase 5 (Homo sapiens) + Cyclin-dependent kinase 5 activator 1 (Homo … | Recombinant CDK5/p35, ADP-Glo luminescence, 60 min | inhibition, % at 10 µM | 330,000 compounds, 0.01% hits | AID 488839, 2010;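 active = highest replicate inhibition of at least 50% and at least 75% of replicates reaching 50%; inconclusive = only one of the two criteria met; inactive = both criteria failed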;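 also: plate controls were DMSO neutral control for no effect and GW8510 at 10 µM for full effect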
CASP6 VEID inh – human caspase-6 inhibitors, primary screen, biochemical, VEID-R110 fluorescence, single point, set 2; P55212; purified caspase-6, Z-VEID-R110 cleavage fluorescence; inhibition, % at 12.5 µM; AID 686996, 2013; 350,000 compounds, 0.53% hits;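 active = mean inhibition across replicates at least about 35%, with every replicate also reaching that limit, limit read from the data; inconclusive = only one of the two criteria met; inactive = neither criterion met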;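 also: 0% = median of neutral control wells and 100% = no fluorescence left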
Numbers without * were called inactive; i = inactive; ? = inconclusive; / = no result shown.

SMILES	Mot1-301 SUMO	N-glyco inh	NSD2 inh	ALR H2O2 inh	CDK5 p35 inh	CASP6 VEID inh
C=CCn1c(-c2sccc2C)n[nH]c1=S	7	1	0	95*	-1	-1
CN(C)/N=C/c1ccc(/C=N/NC(N)=S)o1	422*	3	2	99*	2	1
O=C(C[C@H]1CC[C@H](NC(=O)c2cccnc2)[C@@H](CO)O1)NCc1ccc(Cl)c(Cl)c1	/	/	/	/	/	-1
COc1ccc(-c2cc(-c3ccc(O)cc3)nc(N)c2C#N)cc1	-7	8	-7	55	1	-4
COc1cc(/C=N\Nc2nc3ccccc3[nH]2)cc(OC)c1OC	-1	-3	-6	99*	3	/
O=[N+]([O-])c1ccc(-c2ccc(/C=N/O)o2)cc1	9	-3	4	58	/	-1
O=C(c1ccc([N+](=O)[O-])cc1)N1C=CC(C(F)(F)F)=NCC1	346*	0	-1	-14	1	5
O=[N+]([O-])c1cccc(CSc2ncnc3ccccc23)c1	-13	-6	/	99*	-1	/
Cc1ccc(NC(=O)CSc2nccn2Cc2ccco2)cc1	-13	-2	3	89*	0	-2
COc1ccc(CNc2ncc(-c3ccccc3)n2C)cc1	337	-3	1	42	1	-2
COc1ccc(-n2nnc3c(SCC(=O)Nc4ccc5c(c4)OCCO5)ncnc32)cc1	-2	/	/	99*	/	/
O=C1/C(=C/C=C/c2ccco2)SC(=S)N1c1ccc(O)cc1	-18	0	11	27	-4	76*
O=C(Nc1cccc(C(F)(F)F)c1)c1cccc(NS(=O)(=O)c2ccc(O)c(C(=O)O)c2)c1	7	4	5	8	0	39*
Cc1csc2nc(CSc3ccc(Cl)cc3)cn12	-16	-8	-2	92*	2	/
O=C(CSc1n[nH]c(-c2ccncc2)n1)c1ccccc1	2	2	0	26	1	/
CCOC(=O)Cc1c(C)nc2c(C#N)c[nH]n2c1=O	/	2	6	/	-2	3
CCOC(=O)CS(=O)(=O)c1nc(-c2ccccc2)cc(C(F)(F)F)n1	15	-16	-1	98*	2	/
Cc1cc(=O)n2ccccc2c1C#N	-13	2	1	-3	0	/
CCOC(=O)Nc1ccc2c(c1)N(C(=O)N1CCN(C)CC1)c1ccccc1S2	4	-4	6	98*	0	/
Cc1ccc2nc(-c3ccccc3)cn2c1	-48	-20	/	38	31	/
O=C(COC(=O)c1ccc([N+](=O)[O-])o1)NCc1ccc(F)cc1	5	2	2	-7	1	52*
CC(C)Cc1c(O)nc(SCC(=O)N2CCCCCC2)[nH]c1=O	7	1	1	97*	-1	0
C[C@@H]1CCCCO[C@@H](CN(C)C(=O)c2ccncc2)[C@H](C)CN([C@@H](C)CO)C(=O)c2cc(NS(C)(=O)=O)ccc2O1	/	/	/	/	/	3
Clc1ccc(/C=C/c2ncc3ccccn23)cc1	0	-5	-11	99*	1	-1
Cc1ccc(NS(=O)(=O)c2ccc(NS(=O)(=O)c3cccs3)cc2)cc1	302*	1	4	5	-1	/
SMILES	Mot1-301 SUMO	N-glyco inh	NSD2 inh	ALR H2O2 inh	CDK5 p35 inh	CASP6 VEID inh
COC(=O)C(C)Oc1ccc(-c2nccc(-c3cccs3)n2)cc1 (centres undefined)	-6	3	-1	1	-1	/
COc1ccc(S(=O)(=O)N2C[C@@H](O)COC[C@@H]3O[C@@H](CC(=O)NCCN4CCCCC4)CC[C@H]32)cc1	/	/	/	/	/	-2
Fc1ccccc1C1CCN(Cc2nc(CC3CC3)no2)C1 (centres undefined)	-15	-2	-6	-3	-2	2
O=C1C=C(C2CCCCC2)C(=O)c2ccccc21	/	-3	0	/	1	50*
CCOC(=O)c1c(CN2CCOCC2)n(-c2ccccc2)c2cc(Br)c(O)c(CN(C)C)c12	-15	-1	4	24	1	/
COc1cc(/C=N/NC(=O)NC2CCCCC2)cc(OC)c1O	-1	-5	26	99*	1	6
Cc1ccc(S(=O)(=O)Nc2cccc3c2O[C@H](CN(C)C(=O)Nc2ccccc2)[C@@H](C)CN([C@@H](C)CO)C3=O)cc1	/	/	/	/	/	-4
C=CCn1c(C)csc1=Nc1ccc(C(C)=O)cc1	-6	-1	2	16	0	9
CC(C)CC#Cc1ccc2c(c1)O[C@H](CN(C)C(=O)CN(C)C)[C@@H](C)CN([C@H](C)CO)S2(=O)=O	/	/	/	/	/	-4
O=C(CSc1ccc(-c2cccnc2)nn1)N1CCCCCC1	-8	0	3	0	1	0
COc1cc(/C=C(\C#N)c2nc3ccccc3[nH]2)cc(OC)c1O	23	8	13	99*	1	4
O=C(Nc1cccc(S(=O)(=O)N2CCCC2)c1)c1cccc(S(=O)(=O)N2CCOCC2)c1	-4	-2	-3	97*	1	1
C/C=C/c1ccc([C@@H]2[C@@H](CO)N(C(C)=O)[C@H]2CNC(=O)CC2CC2)cc1	/	/	/	/	/	1
CC(OC(=O)c1n[nH]c2ccccc12)C(=O)Nc1ccccc1[N+](=O)[O-] (centres undefined)	147	-3	0	3	0	36*
CC(=O)c1ccc(NC(=O)c2ccc3nc(C)sc3c2)cc1	-12	-1	1	-3	0	-28
Nc1ccccc1NC1=CC(=O)CC(c2ccco2)C1 (centres undefined)	-5	-2	4	84*	-2	/
Cc1ccc(CNC(=O)CSc2nc3c(sc4ccccc43)c(=O)n2CCCN2CCCC2)cc1	-7	-10	1	99*	1	-2
CS(=O)(=O)N1[C@@H]2Cn3c(cccc3=O)[C@H]1[C@@H](C(=O)NCc1ccccc1)[C@@H]2CO	/	/	/	/	/	-2
O=c1c(-c2ccc(O)cc2)coc2cc(OC3OC(CO)C(O)C(O)C3O)ccc12 (centres undefined)	-20	0	/	99*	-1	2
C[C@@H]1CN([C@@H](C)CO)S(=O)(=O)c2ccc(-c3cccc(C#N)c3)cc2O[C@@H]1CN(C)C(=O)Nc1cc(F)ccc1F	/	/	/	/	/	3
CCCc1cc(=O)[nH]c(SCC(=O)Nc2ccc3c(c2)CCC3)n1	-1	3	6	-2	1	-4
N#Cc1c(NC(=O)CSc2n[nH]c(N)n2)oc(-c2ccccc2)c1-c1ccccc1	9	1	4	79*	0	/

Screening results as filed in PubChem BioAssay.
